Rows were chosen to be rich in hits. Some 22% of all compounds tested hit in one or more screens of this group.
CYP2C9 inh = blockers of cytochrome P450 2C9 activity – biochemical, luminescence, ADME assay, primary screen. hit rate 20% among 96,000. AID 777, 2007. inhibition, % at 5 µM. CYP2C9 Supersomes, luciferin-H conversion. P11712;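 active = blocking of liver enzyme CYP2C9 beyond about 50% at 5 µM, limit read from the data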
Target sequence (P11712 whole entry, looked up): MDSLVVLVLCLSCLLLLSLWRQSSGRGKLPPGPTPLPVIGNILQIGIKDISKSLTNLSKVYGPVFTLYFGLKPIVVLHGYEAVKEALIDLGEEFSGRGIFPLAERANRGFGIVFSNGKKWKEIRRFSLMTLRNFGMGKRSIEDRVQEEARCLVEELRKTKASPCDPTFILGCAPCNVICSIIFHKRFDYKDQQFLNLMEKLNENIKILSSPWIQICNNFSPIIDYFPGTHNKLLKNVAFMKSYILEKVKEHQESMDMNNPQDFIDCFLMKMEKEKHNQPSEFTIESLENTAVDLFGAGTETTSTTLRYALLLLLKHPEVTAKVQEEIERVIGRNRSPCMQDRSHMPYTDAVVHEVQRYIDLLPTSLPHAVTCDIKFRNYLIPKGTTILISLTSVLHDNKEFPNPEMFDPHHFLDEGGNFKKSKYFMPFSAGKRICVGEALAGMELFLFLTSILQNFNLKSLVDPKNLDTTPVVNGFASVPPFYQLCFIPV
CYP2C19 inh = blockers of cytochrome P450 2C19 activity – biochemical, luminescence, ADME assay, primary screen; CYP2C19 Supersomes, luciferin-H EGE luminescence, 30 min; inhibition, % at 5 µM; hit rate 21% among 96,000;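 active = CYP2C19 inhibition above a set limit at 5 µM in the primary screen, cut at about 50% in these data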;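 note: plate controls were negative control wells for no effect and 2.5 mM tranylcypromine positive control for full effect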
E-sel TNF inh = E-selectin induction blockers in HUVEC – imaging, immunofluorescence, high content, primary screen; hit rate 0.71% among 120,000; HUVEC TNFa-induced E-selectin immunofluorescence; AID 1246, 2008; inhibition, % at 2 µM;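 active = inhibition above the batch mean plus 3 SD, and confirmed as a hit on visual image review, cut at about 43% in these data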;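 note: 0% = TNF-stimulated DMSO wells and 100% = unstimulated control wells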
CYP2C9 activ = human CYP2C9 activators, primary screen, biochemical, luminescence. activation factor at 5 µM. hit rate 1.4% among 96,000. recombinant CYP2C9, luciferin-H conversion; active compounds read high; factor 1 = untreated enzyme, 0 = blocked. AID 1024, 2008. Cytochrome P450 2C9 (Homo sapiens), P11712;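 active = activation factor of 2 or more for CYP2C9 at a 5 µM dose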;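 note: 0 = sulfaphenazole-blocked wells and 1 = vehicle-only wells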
F-actin modifier = modifiers of F-actin cytoskeleton organization, primary screen, imaging, HUVEC, phalloidin staining, high-content imaging. inhibition, % at 2 µM. HUVEC TNFa F-actin phalloidin imaging. AID 836, 2007. hit rate 0.18% among 91,000;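 active = inhibition above the batch mean plus 3 SD and confirmed as a hit by visual image inspection, cut at about 30% in these data, passing the limit was not always enough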
CYP2C19 act = human CYP2C19 activators, primary screen, biochemical, luminescence; Cytochrome P450 2C19 (Homo sapiens), P33261; recombinant CYP2C19, luciferin-H EGE luminescence; active compounds read high; 0 = fully inhibited enzyme, 1 = untreated enzyme; activation factor at 5 µM; 96,000 tested, under 10 active; AID 1025, 2008;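 active = activation factor of at least 2 at 5 µM in the primary screen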;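 note: 0 = wells with 2.5 mM tranylcypromine and 1 = vehicle-only wells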
Numbers without * were called inactive.

Results for Cc1cccn2cc(CCNC(=O)c3ccco3)nc12 ?
CYP2C9 inh: 10; CYP2C19 inh: 10; E-sel TNF inh: -1; CYP2C9 activ: 0.9; F-actin modifier: -12; CYP2C19 act: 0.9

What do the screens show for `CCOc1ccc(-c2nc(CSCC(=O)N3CCN(C(=O)c4ccco4)CC3)c(C)o2)cc1`?
CYP2C9 inh: 80*; CYP2C19 inh: 45; CYP2C9 activ: 0.2; CYP2C19 act: 0.5

What do the screens show for `CCN(Cc1ccncc1)C(=O)C1CCN(S(=O)(=O)c2cccs2)CC1`?
CYP2C9 inh: 99*; CYP2C19 inh: 80*; E-sel TNF inh: 24; CYP2C9 activ: 0; F-actin modifier: -14; CYP2C19 act: 0.2

Results for CCOC(=O)C(CSCc1ccccc1)NC(=O)OC(C)(C)C (stereo not given) ?
CYP2C9 inh: 22; CYP2C19 inh: 37; E-sel TNF inh: 2; CYP2C9 activ: 0.8; F-actin modifier: 3; CYP2C19 act: 0.6

Results for CCOC(=O)N1CCC(NC(=O)c2cc(C(=O)Nc3ccc(OC)c(OC)c3)ccc2CO)CC1 ?
CYP2C9 inh: 64*; CYP2C19 inh: 20; E-sel TNF inh: -2; CYP2C9 activ: 0.4; F-actin modifier: -13; CYP2C19 act: 0.8

How did O=C(NC(NC(=S)Nc1ccccc1C(=O)O)C(Cl)(Cl)Cl)c1ccccc1 (stereo not given) do in these assays?
E-sel TNF inh: -13

How did COc1cccc(CNCCSc2nnnn2C)c1 do in these assays?
CYP2C9 inh: -11; CYP2C19 inh: 71*; E-sel TNF inh: -23; CYP2C9 activ: 1.1; F-actin modifier: -3; CYP2C19 act: 0.3

Results for CCOc1ccc(NCc2nnc(SCc3ccccc3Cl)n2-c2ccccc2)cc1 ?
CYP2C9 inh: 38; CYP2C19 inh: 46; E-sel TNF inh: 12; CYP2C9 activ: 0.6; F-actin modifier: 12; CYP2C19 act: 0.5

How did CCC(C(=O)N1CC2(C)CC1CC(C)(C)C2)N1C(=O)c2ccccc2C1=O (stereo not given) do in these assays?
CYP2C9 inh: -4; CYP2C19 inh: 23; CYP2C9 activ: 1; F-actin modifier: 7; CYP2C19 act: 0.8

What do the screens show for `CCCCN(CCCC)S(=O)(=O)c1ccc(NC(=O)c2cccs2)cc1`?
CYP2C9 inh: 91*; CYP2C19 inh: 60*; E-sel TNF inh: 85*; CYP2C9 activ: 0.1; F-actin modifier: 15; CYP2C19 act: 0.4

How did CC(C)(C)NC(=O)C(c1ccc(O)cc1)N(Cc1ccco1)C(=O)Cn1nnc(-c2cccs2)n1 (stereo not given) do in these assays?
E-sel TNF inh: -6; F-actin modifier: 4

How did CC(C)[C@H](NC(=O)NCCc1ccc(Cl)cc1)C(=O)O do in these assays?
CYP2C9 inh: 12; CYP2C19 inh: -4; E-sel TNF inh: -28; CYP2C9 activ: 0.9; F-actin modifier: 4; CYP2C19 act: 1

What do the screens show for `NC(=O)COC(=O)c1cccc(NS(=O)(=O)/C=C/c2ccccc2)c1`?
E-sel TNF inh: 18

How did COc1cc(-c2nnc3n2N=C(c2ccccc2)CS3)cc(OC)c1OC do in these assays?
CYP2C9 inh: 68*; CYP2C19 inh: 73*; E-sel TNF inh: -50; CYP2C9 activ: 0.3; F-actin modifier: -41; CYP2C19 act: 0.3

What do the screens show for `Cc1nc2ccccc2n1CC(=O)N/N=C\C=C\c1ccccc1`?
CYP2C9 inh: 10; CYP2C19 inh: 14; E-sel TNF inh: 38; CYP2C9 activ: 0.9; F-actin modifier: -20; CYP2C19 act: 0.9

What do the screens show for `CCCCOc1ccc(OCCCC)c2c1NC1(N2)C(=O)N(C(C)=O)c2ccccc21`?
CYP2C9 inh: 24; CYP2C19 inh: 53*; E-sel TNF inh: -14; CYP2C9 activ: 0.8; F-actin modifier: 20; CYP2C19 act: 0.5

What do the screens show for `CCOC(=O)C1CCCN(CC(=O)/C=C2/N(C)c3ccccc3C2(C)C)C1` (stereo not given)?
CYP2C9 inh: 17; CYP2C19 inh: 63*; CYP2C9 activ: 0.8; F-actin modifier: 3; CYP2C19 act: 0.4

Results for CCCNC(=O)NS(=O)(=O)c1cnccc1Sc1ccc(Cl)c(Cl)c1 ?
CYP2C9 inh: 45; CYP2C19 inh: -1; E-sel TNF inh: 7; CYP2C9 activ: 0.5; F-actin modifier: -10; CYP2C19 act: 1

Results for Cc1ccc(NC(=O)CN(C)c2ccc(S(=O)(=O)N3CCN(C)CC3)cn2)cc1 ?
CYP2C9 inh: 56*; CYP2C19 inh: 29; CYP2C9 activ: 0.4; F-actin modifier: -39; CYP2C19 act: 0.7

What do the screens show for `COc1ccc(-n2nnnc2SCC(=O)Nc2nnc(C)s2)cc1`?
CYP2C9 inh: 54*; CYP2C19 inh: 16; E-sel TNF inh: 10; CYP2C9 activ: 0.5; F-actin modifier: -18; CYP2C19 act: 0.8

How did CCn1c(CNc2ccc(Cl)cc2)nnc1SCc1ccccc1 do in these assays?
CYP2C9 inh: 77*; CYP2C19 inh: 66*; E-sel TNF inh: -12; CYP2C9 activ: 0.2; F-actin modifier: -6; CYP2C19 act: 0.3

How did CSCCC(NC(N)=O)C(=O)NCC1CCCCC1 (stereo not given) do in these assays?
CYP2C9 inh: -16; CYP2C19 inh: -7; E-sel TNF inh: 15; CYP2C9 activ: 1.2; F-actin modifier: 6; CYP2C19 act: 1.1

What do the screens show for `O=S(=O)(NC12CC3CC(CC(C3)C1)C2)c1ccc(F)cc1`?
CYP2C9 inh: 83*; CYP2C19 inh: 88*; E-sel TNF inh: 19; CYP2C9 activ: 0.2; F-actin modifier: -11; CYP2C19 act: 0.1

What do the screens show for `COc1ccc(OC)c(NS(=O)(=O)c2ccc(NC(C)=O)cc2)c1`?
CYP2C9 inh: 29; CYP2C19 inh: 100*; E-sel TNF inh: 9; CYP2C9 activ: 0.7; F-actin modifier: -8; CYP2C19 act: 0

How did Cc1ccc(-c2nn(-c3ccccc3)cc2C2SCC(=O)N2Cc2ccccc2)o1 (stereo not given) do in these assays?
CYP2C9 inh: 45; CYP2C19 inh: 8; E-sel TNF inh: 2; CYP2C9 activ: 0.5; CYP2C19 act: 0.9

Results for Cc1ccc(N(C(C)C(=O)N2CCCCC2)S(C)(=O)=O)cc1C (stereo not given) ?
CYP2C9 inh: 6; CYP2C19 inh: 82*; E-sel TNF inh: -15; CYP2C9 activ: 0.9; F-actin modifier: 2; CYP2C19 act: 0.2

Results for Clc1ccc(-c2nc3ncccn3c2Nc2ccc3c(c2)OCCO3)cc1 ?
CYP2C9 inh: -9; CYP2C19 inh: -9; E-sel TNF inh: -10; CYP2C9 activ: 1.1; F-actin modifier: 35; CYP2C19 act: 1.1

What do the screens show for `CCC(C)(c1ccc(C(=O)OC)s1)c1ccc(C(=O)OC)s1`?
CYP2C9 inh: 98*; CYP2C19 inh: 98*; E-sel TNF inh: -14; CYP2C9 activ: 0; F-actin modifier: 28; CYP2C19 act: 0

How did COc1ccc(S(=O)(=O)Nc2ccc3ccccc3c2)cc1C do in these assays?
CYP2C9 inh: 100*; CYP2C19 inh: 100*; E-sel TNF inh: -72; CYP2C9 activ: 0; F-actin modifier: 5; CYP2C19 act: 0
